In ChEMBL document CHEMBL3988442, “University of Dundee, Small-Polar-MMV Screening Library” (2021) one finds Percent Effect data, which are given here for eleven compounds.

Common to all, as to set-up: scale not given: direction of the effect not stated beside the values
The target in assay [1] is Protein translocase subunit SecA (Escherichia coli (strain K12)) (UniProt P10408). Nature of the assay: Assay to Identify E. coli SecA ATPase Inhibitors. The format is functional. The conditions noted are these: 30 µM.
Assay [2] deals with T1, Ubiquitin-activating enzyme e1, putative (Leishmania donovani (strain BPK282A1)) (UniProt E9BSI1).
T1 sequence (whole entry): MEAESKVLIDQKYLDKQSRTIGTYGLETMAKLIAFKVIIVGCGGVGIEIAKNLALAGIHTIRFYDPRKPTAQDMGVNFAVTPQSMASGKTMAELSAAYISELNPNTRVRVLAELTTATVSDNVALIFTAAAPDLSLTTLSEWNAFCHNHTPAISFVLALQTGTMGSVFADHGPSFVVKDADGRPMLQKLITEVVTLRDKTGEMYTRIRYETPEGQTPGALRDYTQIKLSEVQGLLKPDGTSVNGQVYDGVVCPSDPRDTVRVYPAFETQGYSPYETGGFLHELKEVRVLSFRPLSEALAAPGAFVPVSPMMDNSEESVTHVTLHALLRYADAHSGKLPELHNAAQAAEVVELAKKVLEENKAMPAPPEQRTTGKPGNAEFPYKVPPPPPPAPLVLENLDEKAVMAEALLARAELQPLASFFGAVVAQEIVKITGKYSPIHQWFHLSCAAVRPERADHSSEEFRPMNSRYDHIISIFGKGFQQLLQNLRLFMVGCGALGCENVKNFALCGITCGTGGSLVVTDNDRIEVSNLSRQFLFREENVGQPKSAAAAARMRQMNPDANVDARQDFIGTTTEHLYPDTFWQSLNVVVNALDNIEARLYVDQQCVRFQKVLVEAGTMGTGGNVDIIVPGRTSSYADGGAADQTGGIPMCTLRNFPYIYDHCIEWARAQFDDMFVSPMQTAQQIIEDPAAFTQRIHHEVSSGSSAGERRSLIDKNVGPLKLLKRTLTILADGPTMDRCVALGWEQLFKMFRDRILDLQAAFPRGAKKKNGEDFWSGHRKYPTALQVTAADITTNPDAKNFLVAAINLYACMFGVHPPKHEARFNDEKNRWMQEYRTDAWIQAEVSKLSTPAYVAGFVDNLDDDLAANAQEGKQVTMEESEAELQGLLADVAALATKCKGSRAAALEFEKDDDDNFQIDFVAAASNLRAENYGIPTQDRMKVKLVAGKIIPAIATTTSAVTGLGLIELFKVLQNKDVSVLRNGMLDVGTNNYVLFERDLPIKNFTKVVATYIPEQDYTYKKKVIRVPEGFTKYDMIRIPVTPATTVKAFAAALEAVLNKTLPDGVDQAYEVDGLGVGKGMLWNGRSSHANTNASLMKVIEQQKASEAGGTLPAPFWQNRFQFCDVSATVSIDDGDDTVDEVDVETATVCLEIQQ
Nature of the assay: Leishmania donovani Ubiquitin Activating Enzyme (LdE1). Particulars: 30 µM. Type of assay: functional.

Assay [3] deals with AMP-activated protein kinase, AMPK (Homo sapiens) (UniProt P54646+O43741+P54619+Q9UGJ0+Q9Y478+Q13131+Q9UGI9). Nature of the assay: AMP-dependent Kinase enzyme assay. An in vitro enzyme assay that detects ADP turnover that is directly proportional to AMPK activity. This uses naive AMPK that is activated during the assay with MK-8722. Type of assay: functional. The conditions noted are these: 30 µM.

Assay [4] deals with Sialic acid-binding Ig-like lectin 9 (Homo sapiens) (UniProt Q9Y336). Nature of the assay: Hs-Siglec9 ALPHAscreen SOP 20170721. The conditions noted are these: 10 µM.
The subject of assay [5] is Trypanosoma cruzi. Nature of the assay: Trypanosoma cruzi phosphomannomutase and mannose-1-phosphate guanylyltransferase assay. The format is functional. The conditions noted are these: 10 µM.
Assay [6] addresses T2, Arginase-2, mitochondrial (Homo sapiens) (UniProt P78540).
T2 sequence (whole entry): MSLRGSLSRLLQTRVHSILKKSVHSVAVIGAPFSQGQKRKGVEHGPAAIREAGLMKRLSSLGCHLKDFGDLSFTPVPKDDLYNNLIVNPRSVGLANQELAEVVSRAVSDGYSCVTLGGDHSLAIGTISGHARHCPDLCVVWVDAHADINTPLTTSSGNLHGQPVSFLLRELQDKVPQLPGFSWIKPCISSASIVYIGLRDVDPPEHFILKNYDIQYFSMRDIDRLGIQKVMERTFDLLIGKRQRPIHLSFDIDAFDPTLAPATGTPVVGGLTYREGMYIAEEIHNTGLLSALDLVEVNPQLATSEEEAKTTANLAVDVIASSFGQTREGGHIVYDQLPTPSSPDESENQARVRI
Nature of the assay: in vitro enzyme assay to detect the production of urea directly proportional to the activity of Arginase II. Note: in the data most compounds retested in dose-response had high values. Type of assay: functional. Particulars: 33.3 µM.

Assay [7] addresses T3, Proteasome subunit beta (Trypanosoma cruzi) (UniProt O96673).
T3 sequence (whole entry): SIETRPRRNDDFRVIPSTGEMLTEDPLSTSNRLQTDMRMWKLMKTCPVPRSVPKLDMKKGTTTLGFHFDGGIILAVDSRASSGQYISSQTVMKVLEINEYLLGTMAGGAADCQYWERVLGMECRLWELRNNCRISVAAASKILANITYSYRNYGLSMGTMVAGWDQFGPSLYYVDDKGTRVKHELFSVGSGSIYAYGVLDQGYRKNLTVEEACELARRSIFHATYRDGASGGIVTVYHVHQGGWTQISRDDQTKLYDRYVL
Nature of the assay: Trypanosoma cruzi proteasome chymotrypsin-like activity (TcProtChymo) assay. Note: in the data most compounds retested in dose-response had high values. The format is functional. The conditions noted are these: 9.37 µM.

Assay [8] is filed under the species Homo sapiens. Nature of the assay: To identify inhibition of the IFN signalling (Jak-Stat) pathway via expression of an eGFP reporter gene under the control of an IFN-stimulated response element (ISRE) containing MxA promoter. The format is functional. Particulars: 30 µM.
Assay [9] concerns the target T4, Tyrosyl-tRNA synthetase, putative (Trypanosoma cruzi (strain CL Brener)) (UniProt Q4DSP6).
T4 sequence (whole entry): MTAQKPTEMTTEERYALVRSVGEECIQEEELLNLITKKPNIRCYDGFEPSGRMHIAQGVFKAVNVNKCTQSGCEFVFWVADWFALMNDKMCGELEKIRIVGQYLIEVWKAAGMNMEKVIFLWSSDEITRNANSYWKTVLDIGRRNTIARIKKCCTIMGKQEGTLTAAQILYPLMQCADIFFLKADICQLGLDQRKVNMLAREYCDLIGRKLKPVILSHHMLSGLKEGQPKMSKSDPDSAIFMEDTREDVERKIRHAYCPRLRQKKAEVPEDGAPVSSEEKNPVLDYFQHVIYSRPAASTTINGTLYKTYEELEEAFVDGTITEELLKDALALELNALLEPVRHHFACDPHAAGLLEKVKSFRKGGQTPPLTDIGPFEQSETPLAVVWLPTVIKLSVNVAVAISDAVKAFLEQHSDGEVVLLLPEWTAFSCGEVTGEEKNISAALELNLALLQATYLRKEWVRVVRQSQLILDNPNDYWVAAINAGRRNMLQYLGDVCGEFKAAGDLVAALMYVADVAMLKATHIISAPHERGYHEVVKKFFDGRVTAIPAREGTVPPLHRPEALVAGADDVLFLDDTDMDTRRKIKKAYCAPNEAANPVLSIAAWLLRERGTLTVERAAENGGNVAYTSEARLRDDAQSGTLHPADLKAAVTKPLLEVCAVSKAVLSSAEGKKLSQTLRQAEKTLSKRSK
Nature of the assay: Trypanosoma cruzi tyrosyl tRNA synthetase (TcYRS) _High Tyrosine SOP. Note: in the data most compounds retested in dose-response had high values. Type of assay: functional. Particulars: 30 µM.

Assay [10] addresses T4, Tyrosyl-tRNA synthetase, putative (Trypanosoma cruzi (strain CL Brener)). Nature of the assay: Trypanosoma cruzi tyrosyl tRNA synthetase (TcYRS) SOP. Type of assay: functional. Particulars: 30 µM.
Assay [11] addresses Chromo domain-containing protein 1 (Saccharomyces cerevisiae (strain ATCC 204508 / S288c) (Baker's yeast)) (UniProt P32657). Nature of the assay: ScCHD-1 Enzyme Inhibition Assay. Note: in the data most compounds retested in dose-response had high values. Type of assay: functional. The conditions noted are these: 30 µM.

The structures appear in SMILES notation. For some of these results: Measured potencies and affinities stand elsewhere.

Sialic acid-binding Ig-like lectin 9 (Homo sapiens), sequence (Q9Y336 whole entry): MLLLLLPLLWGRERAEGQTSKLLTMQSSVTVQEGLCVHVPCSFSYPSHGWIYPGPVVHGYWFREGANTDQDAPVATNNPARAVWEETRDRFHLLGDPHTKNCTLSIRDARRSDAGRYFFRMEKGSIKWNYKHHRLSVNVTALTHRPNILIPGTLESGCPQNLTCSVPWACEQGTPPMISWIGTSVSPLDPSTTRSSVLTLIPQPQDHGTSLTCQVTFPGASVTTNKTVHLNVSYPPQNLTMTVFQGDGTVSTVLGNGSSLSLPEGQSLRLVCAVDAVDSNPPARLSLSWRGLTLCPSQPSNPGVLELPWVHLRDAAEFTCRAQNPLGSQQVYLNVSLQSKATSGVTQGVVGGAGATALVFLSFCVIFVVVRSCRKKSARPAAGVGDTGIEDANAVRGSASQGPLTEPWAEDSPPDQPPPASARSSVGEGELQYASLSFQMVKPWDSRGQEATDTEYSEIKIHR
Chromo domain-containing protein 1 (Saccharomyces cerevisiae (strain ATCC 204508 / S288c) (Baker's yeast)), sequence (P32657 whole entry, the tested form may be a part): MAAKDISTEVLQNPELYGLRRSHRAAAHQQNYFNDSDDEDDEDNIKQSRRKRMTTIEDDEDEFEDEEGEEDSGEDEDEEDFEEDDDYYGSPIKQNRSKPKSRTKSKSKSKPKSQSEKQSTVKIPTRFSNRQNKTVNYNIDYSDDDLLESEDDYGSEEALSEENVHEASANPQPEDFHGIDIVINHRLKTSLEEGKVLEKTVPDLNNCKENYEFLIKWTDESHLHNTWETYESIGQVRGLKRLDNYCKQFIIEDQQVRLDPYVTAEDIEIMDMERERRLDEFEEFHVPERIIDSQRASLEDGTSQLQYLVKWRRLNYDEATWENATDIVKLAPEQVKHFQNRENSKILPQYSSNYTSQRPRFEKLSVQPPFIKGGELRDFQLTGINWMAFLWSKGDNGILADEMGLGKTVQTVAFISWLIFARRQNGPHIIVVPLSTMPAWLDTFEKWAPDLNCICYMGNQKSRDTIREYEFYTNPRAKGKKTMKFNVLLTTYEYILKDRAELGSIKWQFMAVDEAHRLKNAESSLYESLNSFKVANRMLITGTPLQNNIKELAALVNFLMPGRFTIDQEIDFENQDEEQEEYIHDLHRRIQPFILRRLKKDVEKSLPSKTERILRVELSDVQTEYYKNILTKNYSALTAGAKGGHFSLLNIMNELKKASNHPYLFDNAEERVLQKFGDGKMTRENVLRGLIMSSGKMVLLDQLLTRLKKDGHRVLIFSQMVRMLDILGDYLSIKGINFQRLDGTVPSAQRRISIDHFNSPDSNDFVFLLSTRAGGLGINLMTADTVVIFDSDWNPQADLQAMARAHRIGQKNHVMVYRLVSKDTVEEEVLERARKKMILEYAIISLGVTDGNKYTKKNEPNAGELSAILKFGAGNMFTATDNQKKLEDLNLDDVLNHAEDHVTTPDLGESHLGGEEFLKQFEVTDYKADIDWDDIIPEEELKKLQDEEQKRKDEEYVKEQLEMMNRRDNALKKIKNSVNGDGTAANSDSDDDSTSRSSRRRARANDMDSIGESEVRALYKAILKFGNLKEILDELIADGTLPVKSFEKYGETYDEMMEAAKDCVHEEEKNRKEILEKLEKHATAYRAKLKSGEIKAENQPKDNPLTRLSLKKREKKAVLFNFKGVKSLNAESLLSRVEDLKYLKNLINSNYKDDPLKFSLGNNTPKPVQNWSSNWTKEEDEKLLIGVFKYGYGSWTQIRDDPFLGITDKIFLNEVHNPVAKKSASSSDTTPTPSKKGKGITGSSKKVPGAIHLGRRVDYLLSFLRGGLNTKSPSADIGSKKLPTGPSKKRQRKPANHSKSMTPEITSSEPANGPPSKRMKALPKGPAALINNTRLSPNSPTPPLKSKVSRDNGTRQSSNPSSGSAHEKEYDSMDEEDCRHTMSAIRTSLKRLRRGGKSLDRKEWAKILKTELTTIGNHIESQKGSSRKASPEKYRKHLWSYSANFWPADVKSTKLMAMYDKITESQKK
Protein translocase subunit SecA (Escherichia coli (strain K12)), sequence (P10408 whole entry): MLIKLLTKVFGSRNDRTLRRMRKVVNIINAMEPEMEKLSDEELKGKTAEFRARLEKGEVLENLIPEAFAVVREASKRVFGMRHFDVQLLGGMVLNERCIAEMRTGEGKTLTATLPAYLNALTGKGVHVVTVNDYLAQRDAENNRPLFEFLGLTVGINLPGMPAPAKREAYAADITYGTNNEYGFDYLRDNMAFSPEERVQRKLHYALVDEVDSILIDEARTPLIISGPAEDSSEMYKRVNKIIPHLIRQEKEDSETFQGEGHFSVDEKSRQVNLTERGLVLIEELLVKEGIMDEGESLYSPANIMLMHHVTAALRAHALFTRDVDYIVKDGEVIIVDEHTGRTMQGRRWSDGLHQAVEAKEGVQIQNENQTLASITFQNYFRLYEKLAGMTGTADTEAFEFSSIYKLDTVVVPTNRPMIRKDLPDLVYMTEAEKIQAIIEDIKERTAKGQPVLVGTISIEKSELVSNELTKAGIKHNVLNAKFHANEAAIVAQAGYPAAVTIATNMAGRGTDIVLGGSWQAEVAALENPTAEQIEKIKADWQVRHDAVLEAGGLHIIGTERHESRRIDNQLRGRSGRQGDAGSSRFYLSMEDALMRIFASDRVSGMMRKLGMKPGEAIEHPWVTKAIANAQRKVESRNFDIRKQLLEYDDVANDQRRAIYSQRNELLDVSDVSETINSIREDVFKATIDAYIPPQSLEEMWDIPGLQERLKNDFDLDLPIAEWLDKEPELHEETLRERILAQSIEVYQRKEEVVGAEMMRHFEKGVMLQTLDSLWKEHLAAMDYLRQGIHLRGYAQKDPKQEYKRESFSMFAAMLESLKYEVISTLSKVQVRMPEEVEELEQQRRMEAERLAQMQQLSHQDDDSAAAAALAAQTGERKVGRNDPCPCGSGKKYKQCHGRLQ

Take `CSc1ncccc1C(=O)N1CCC(c2nc3c(C)cccc3[nH]2)CC1`: the Percent Effect is -5.33% in assay [1]; 20.8% in [2]; 6.84% in assay [3]; 10.4% in [4]; 3.83% in assay [5]; -5.52% in assay [6]. The Percent Effect in assay [7] is 16.1%; in assay [8], 3.12%; in assay [9], 7.53%; in assay [10], 13.6%; in [11], -10.4%.

As to `CC(O)CN1CCN(C(=O)CN(C)c2cnccn2)CC1` (stereo unspecified), the Percent Effect in assay [1] was 3.16%; in assay [2] it was 5.41%; in assay [3], -4.8%; in assay [4] it was 6.58%; in [5] it was -2.12%; in [6] it was -70%. The Percent Effect in [7] is 16.6%; in assay [8], 5.3%; in assay [9] it was 3.7%; in assay [10] it was 4.88%; in [11] it was -5.99%.

With `CCn1ccnc1CN1C[C@@H](CN2CCCC2)[C@@H](CO)C1`, the Percent Effect was -6.84% in assay [1]; -2.7% in assay [2]; -3.35% in assay [3]; 7.12% in assay [4]; -4.44% in [5]; -1.91% in assay [6]. Moreover, the Percent Effect is 8.28% in assay [7]; -5.58% in [8]; 1.59% in [9]; 7.32% in assay [10]; -1.85% in assay [11].

Regarding `CCCNC(=O)c1sccc1N(C)S(=O)(=O)c1ccc(Cl)cc1`, the Percent Effect in assay [1] is 1.13%; in assay [2] it was 7.89%; in assay [3], -1.42%; in assay [4], -7.73%; in [5], -8.67%; in [6], 9.47%. Also, the Percent Effect was 13.3% in assay [7]; 38.4% in assay [8]; -4.25% in assay [9]; -2.6% in assay [10]; -1.51% in [11].

As to `Cc1cnc(C(=O)N2CCCC(n3ccnc3C)C2)cn1` (stereo unspecified), the Percent Effect in assay [1] is -4.96%; in [2], 5.26%; in assay [3] it was -7.85%; in assay [4], 7.54%; in assay [5], 8.5%; in assay [6], 0.36%. Moreover, the Percent Effect in assay [7] was 3.13%; in [8] it was 3.76%; in [9] it was 5.42%; in assay [10] it was 18.5%; in [11] it was -4.86%.

Take `Cc1cc(C)n(C2CCCN(C(=O)CCCNc3ncccn3)C2)n1` (stereo unspecified): the Percent Effect was -6.94% in assay [1]; 13.9% in assay [2]; -2.21% in assay [3]; -4.67% in [4]; 3.38% in [5]; 2.8% in assay [6]. The Percent Effect in assay [7] was 10.6%; in assay [8] it was -0.293%; in assay [9] it was 4.17%; in assay [10], 20.2%; in assay [11], -26.7%.

Consider `CC(C)CS(=O)(=O)N1C[C@H]2C[C@H](C(=O)NCc3ccccc3)[C@@H](C1)O2`, for which the Percent Effect was 1.12% in [1]; 9.33% in assay [2]; 4.22% in assay [3]; -2.68% in assay [4]; -10% in assay [5]; 0.88% in [6]. The Percent Effect in assay [7] was 13.3%; in assay [8] it was 2.72%; in [9], 3.17%; in assay [10], 2.56%; in [11], -5.74%.

Regarding `CNC(=O)[C@H]1C[C@H]2OCC[C@H]2N(Cc2ccc(C)o2)C1`, the Percent Effect was -0.274% in [1]; 7.79% in assay [2]; 4.6% in assay [3]; 0.238% in assay [4]; -6.02% in assay [5]; -4.52% in [6]. For the same compound, the Percent Effect in [7] is 9.57%; in assay [8] it was 7.69%; in [9], 1.06%; in assay [10], 8.97%; in assay [11] it was -6.31%.

For `CCc1noc(CN2CCN(C(=O)N(C)C)CC2)n1`, the Percent Effect in [1] was -5.22%; in assay [2] it was -2.53%; in assay [3] it was 7.62%; in assay [4] it was 3.9%; in [5], -5.38%; in [6] it was 0.38%. For the same compound, the Percent Effect in assay [7] is 4.83%; in assay [8] it was 23.4%; in [9], -5.42%; in assay [10] it was -16.5%; in [11], -4.89%.

With `CCCC(C)CN1CCC(n2cc(C3CCCC3)nn2)CC1` (stereo unspecified), the Percent Effect was -5.89% in assay [1]; 13.3% in assay [2]; -5.31% in [3]; 18.9% in assay [4]; 9.45% in assay [5]; 10.4% in [6]. Moreover, the Percent Effect was 9.07% in assay [7]; 7.54% in assay [8]; 6.01% in assay [9]; 11.1% in assay [10]; -4.05% in [11].

For the compound `O=C(c1cccnc1)N1C[C@@H]2CC[C@H](C1)N(Cc1cccc(Cl)c1F)C2`, the Percent Effect in assay [1] was -2.44%; in [2] it was 8.22%; in assay [3] it was 11.4%; in assay [4], 4.43%; in [5], -0.588%; in assay [6], 5%. Further, the Percent Effect was 10.8% in assay [7]; 8.1% in assay [8]; 9.68% in assay [9]; 22.5% in assay [10]; -3.1% in assay [11].
